The values that follow come from PubChem BioAssay (Tox21).

Several values for one entry are separate records, joined by “and”; a condition that tells them apart may be missing. Equal values may be shown once. Records with an inconclusive call do not appear. A call without a number means that no potency is given here. A structure can be active in one record and inactive in another. Activity calls are given as the source filed them. Calls come from the whole dose curve.
Potency is the fitted concentration of half-maximal effect.

Sequence of Peroxisome proliferator-activated receptor gamma (Homo sapiens) (P37231 whole entry, looked up): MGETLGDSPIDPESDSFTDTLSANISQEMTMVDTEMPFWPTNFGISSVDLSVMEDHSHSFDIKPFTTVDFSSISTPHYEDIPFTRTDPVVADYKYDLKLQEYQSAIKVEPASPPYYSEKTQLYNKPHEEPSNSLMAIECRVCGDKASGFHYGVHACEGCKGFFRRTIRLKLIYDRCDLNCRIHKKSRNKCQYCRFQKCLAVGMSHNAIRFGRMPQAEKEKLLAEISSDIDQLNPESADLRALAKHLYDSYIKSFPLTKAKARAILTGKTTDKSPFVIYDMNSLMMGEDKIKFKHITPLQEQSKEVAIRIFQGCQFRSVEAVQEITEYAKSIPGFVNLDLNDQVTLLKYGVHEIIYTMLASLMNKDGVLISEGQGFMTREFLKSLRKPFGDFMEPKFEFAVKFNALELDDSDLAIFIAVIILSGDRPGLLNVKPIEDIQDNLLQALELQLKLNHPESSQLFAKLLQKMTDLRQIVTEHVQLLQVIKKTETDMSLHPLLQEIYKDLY

The target of this test is Peroxisome proliferator-activated receptor gamma (Homo sapiens) (UniProt P37231). Briefly: qHTS assay to identify small molecule antagonists of the peroxisome proliferator-activated receptor gamma (PPARg) signaling pathway (AID 743191). Note: nearly all actives have a fitted effect of over 30% in size. To be noted: HEK293H PPARg-UAS-bla, beta-lactamase ratio, antagonist, 17 h; series mostly up to 62.6 µM; ratio activity, negative = inhibition: at the top concentration. The text has this:
U.S. Tox21 Program National Center for Advancing Translational Sciences [NCATS] NIH Chemical Genomics Center [NCGC] U.S. Environmental Protection Agency [EPA] National Institutes of Environmental Health Sciences [NIEHS] National Toxicology Program [NTP] U.S. Food and Drug Administration [FDA] Tox21 Assay Overview: The peroxisome proliferator-activated receptors (PPARs) are lipid-activated transcription factors of the nuclear receptor superfamily with three distinct subtypes namely PPAR alpha, PPAR delta (also called PPAR beta) and PPAR gamma (PPARg). All these subtypes heterodimerize with Retinoid X receptor (RXR) and these heterodimers regulate transcription of various genes. PPAR-gamma receptor (glitazone receptor) is involved in the regulation of glucose and lipid metabolism. To identify the compounds that inhibit PPAR-gamma signaling, GeneBLAzer PPAR gamma UAS-bla HEK293H cell line (Invitrogen, Carlsbad, CA, USA) containing a beta-lactamase reporter gene under control of an Upstream Activator Sequence (UAS) was used to screen the Tox21 compound library.
Tox21 Assay Protocol Summary: PPARg-bla cells were dispensed at 3000 cells/6uL/well in 1536-well black wall/clear bottom plates using a Multidrop Combi (Thermo Fisher Scientific, Waltham, MA) dispenser. After the assay plates were incubated at 37C and 5% CO2 for 5 h, 23 nL of compounds dissolved in DMSO, positive controls or DMSO only was transferred to the assay plate by a Pintool station (Kalypsys, San Diego, CA). The assay plates were incubated at 37C for 17 h. After 1 uL of LiveBLAzerTM B/G FRET substrate was added using a Bioraptr Flying Reagent Dispenser (FRD) workstation (Beckman Coulter, Indianapolis, IN, USA), the plates were incubated at room temperature for 1 h, and fluorescence intensity was measured by an Envision plate reader (PerkinElmer, Shelton, CT).
Consider `O=C/C=C/c1ccccc1`, for which the “ratio activity, negative = inhibition” value was -10.7% (inactive).

For `CC(=O)/C=C/c1ccccc1`, the Potency entry is “inactive”.

With `Cc1cccc(C)c1NC(=O)CN1CCCC1=O`, the “ratio activity, negative = inhibition” value was -1.3% [at 81.1 µM] (inactive).

In the case of `O=C(O)CCCc1ccc(N(CCCl)CCCl)cc1`, the Potency entry was “inactive”.

On to `ClCCOCCCl`, for which the Potency result is “inactive”.

For the compound `COc1cc(-c2ccc(N)c(OC)c2)ccc1N`, the Potency entry was “inactive and 33.1 µM (active)”.

Consider `Oc1c(Br)cc(Br)cc1Br`, for which the Potency was 43.7 µM (active).

On to `O=C(O)COc1ccccc1`, for which the Potency result was “inactive”.

With `ClC(Cl)c1ccccc1`, the Potency result is “inactive”.

For `Nc1ncc([N+](=O)[O-])s1`, the Potency result is “inactive”.

For the compound `N#Cc1ccccn1`, the “ratio activity, negative = inhibition” value was -15.6% (inactive).

Consider `N#CN=C(N)N`, for which the Potency entry is “inactive”.

In the case of `Cl[C@H]1OCCO[C@@H]1Cl`, the Potency entry was “inactive”.

As for `O=C(O)c1cc(Oc2ccc(C(F)(F)F)cc2Cl)ccc1[N+](=O)[O-]`, the “ratio activity, negative = inhibition” value is -25.1% (inactive).

Turning to `CNc1cnn(-c2cccc(C(F)(F)F)c2)c(=O)c1Cl`, the “ratio activity, negative = inhibition” value was 14.7% (inactive).

On to `CNCC(O)c1ccc(O)cc1` (stereo not given), for which the “ratio activity, negative = inhibition” value is -2.68% (inactive).

As to `CNC(=O)O/N=C/C(C)(C)S(C)(=O)=O`, the “ratio activity, negative = inhibition” value is 11.1% [at 81.1 µM] (inactive).

For `Cc1cccc(C)c1N`, the “ratio activity, negative = inhibition” value was -6.18% (inactive).

For the compound `CN(C)C(=O)Cl`, the “ratio activity, negative = inhibition” value is 4.76% (inactive).

With `COS(=O)(=O)OC`, the Potency entry was “inactive”.

On to `FC(F)(F)c1ccc(Cl)cc1`, for which the Potency result is “inactive”.

As to `O=P1(NCCCl)OCCCN1CCCl` (stereo not given), the Potency entry was “inactive”.

Take `Cc1cc(O)ccc1Cl`: the Potency entry is “inactive”.

Regarding `Nc1ccc(N)cc1`, the “ratio activity, negative = inhibition” value is -1.99% (inactive).

On to `Cc1ccc(N)cc1`, for which the Potency result was “inactive”.

`O=[N+]([O-])c1ccc(Cl)c(Cl)c1`: the Potency result is “inactive”.

For `CNC(=O)O/N=C/C(C)(C)SC`, the Potency entry is “inactive”.

In the case of `Cc1cc(Cl)ccc1OC(C)C(=O)O` (stereo not given), the “ratio activity, negative = inhibition” value was -18.4% (inactive).

For `N#Cc1cccc(C#N)c1`, the Potency result was “inactive”.

Consider `O=S(=O)(O)OOS(=O)(=O)O`, for which the Potency entry was “inactive”.

Consider `COP(=S)(OC)Oc1ccc(SC)c(C)c1`, for which the Potency entry is “inactive”.

As for `OC[C@@H](O)[C@H]1O[C@@H]2O[C@H](C(Cl)(Cl)Cl)O[C@@H]2[C@H]1O`, the Potency result is “inactive”.

On to `COc1nc(NC(C)C)nc(NC(C)C)n1`, for which the Potency result was “inactive”.

Turning to `Cc1cccc(N)c1C`, the Potency entry was “inactive”.

Turning to `CCCCC(CC)C(=O)Cl` (stereo not given), the Potency result is “inactive”.

On to `C=C(C)C(=O)OCC(CC)CCCC` (stereo not given), for which the Potency result was “inactive”.

Regarding `O=C(O)Cc1ccccc1`, the “ratio activity, negative = inhibition” value was -0.0483% (inactive).

As for `Nc1cccc(Cl)c1`, the Potency entry is “inactive”.

As for `CCOC(=O)CC(SP(=O)(OC)OC)C(=O)OCC` (stereo not given), the “ratio activity, negative = inhibition” value is -1.21% (inactive).

On to `COC(C)(C)CCCC(C)C/C=C/C(C)=C/C(=O)OC(C)C` (stereo not given), for which the “ratio activity, negative = inhibition” value is 8.93% (inactive).
